FBPA Giardia inh: inhibitors of Giardia lamblia fructose-1,6-bisphosphate aldolase. purified Giardia FBPA. A8B2U2. Potency, µM (highest dose often 59.6 µM), usual class: inhibitors. actives 0.71% (n = 290,000); further: nearly all actives have a fitted effect of over 55% in size
Target sequence (A8B2U2 whole entry, looked up): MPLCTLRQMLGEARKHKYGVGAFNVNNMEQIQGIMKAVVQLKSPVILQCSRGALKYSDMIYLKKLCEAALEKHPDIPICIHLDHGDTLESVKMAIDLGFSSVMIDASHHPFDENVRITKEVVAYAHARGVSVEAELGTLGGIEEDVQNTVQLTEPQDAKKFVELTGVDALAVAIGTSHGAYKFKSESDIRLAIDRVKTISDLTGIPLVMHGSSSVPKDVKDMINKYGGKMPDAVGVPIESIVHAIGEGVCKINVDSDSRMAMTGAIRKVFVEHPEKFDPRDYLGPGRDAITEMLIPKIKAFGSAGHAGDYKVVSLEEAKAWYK
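40 nM FBPA preincubated 10 min at RT with compound (up to 57.5 uM final), then substrate plus GAPDH/TPI/NAD/arsenate coupling and diaphorase/resazurin added. Fluorescence read after 20 min at RT, 525/598 nm.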
Tb PYK inh: inhibitors of Trypanosoma brucei pyruvate kinase; Q57TT1; TbPYK enzyme, Kinase-Glo Plus ATP luminescence, 45 min; Potency, µM (doses to about 76.8 µM), most hits filed as inhibitors; actives 0.12% (n = 410,000); AID 624173; further: nearly all actives have a fitted effect of over 50% in size
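Assay buffer: 50 mM TEA pH 7.2, 100 mM KCl, 10 mM MgCl2, 0.05% BSA, 0.01% Tween-20. Pyruvate kinase from T. brucei plus substrate met compound, then ADP (130 uM final). Luminescence was read post 45 min RT.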
RE007 growth inh: less growth of the S. pombe RE007 Vpr strain; S. pombe RE007 Vpr strain, BacTiter-Glo ATP luminescence, 24 h; Potency, µM (series often up to 92.2 µM), usual class: inhibitors; actives 0.21% (n = 360,000); AID 651644; active means well fitted falling curve with a large enough effect; inconclusive means small, poorly fitted or top-dose-only effect; inactive means no such curve, though single readings can be large or run the other way; further: nearly all actives have a fitted effect of over 50% in size
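Fission yeast RE007 carrying one integrated HIV-1 vpr copy, seeded at OD 0.01 in PMG+AL medium with 23 nL pinned compound. Grown 24 h at 30 degrees; viability read by BacTiter-Glo luminescence after 5 min.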
LmPK inhibitor: LmPK (Leishmania mexicana) enzyme inhibition. purified LmPK, Kinase-Glo ATP luminescence, 1 h. Potency, µM (titrated, usually from 57.5 µM), usual class: inhibitors. actives 0.37% (n = 290,000). AID 1721
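Screened at intermediate enzyme activity to detect both inhibitors and activators: LmPK at 0.1 nM, with a 0.5 nM enzyme column as activation reference. PEP 0.5 mM, ADP 0.1 mM; ATP detected by luminescence after 1 h.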
Sm TGR inh: S. mansoni TGR enzyme inhibition; Q962Y6; purified TGR, DTNB reduction, TNB absorbance 405 nm; Potency, µM (doses to about 114 µM), hits mostly inhibitors; actives 3% (n = 360,000); AID 485364; further: nearly all actives have a fitted effect of over 60% in size
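TGR 20 nM + NADPH 100 uM (dispensed conc.), cpd preinc 15 min RT; start with NADPH (500 uM addition) then DTNB (15 mM addition). Kinetic TNB absorbance, 405 nm filter. Four-parameter Hill fit across titration.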
Large screens that a line does not name were inactive. Sampled rows, rich in hits. Any-hit rate of the full collection: about 3.3%. Unless noted, the call rests on the fitted dose curve; in most records, active means well fitted curve in the direction sought with a large enough effect; inconclusive means small, poorly fitted or top-dose-only effect, or another doubt; inactive means no such curve, though single readings can be large; an effect the other way counts as inactive or inconclusive.

O=c1[nH]c(=O)n(-c2cccc(Cl)c2)c(O)c1/C=N/c1ccccn1	Sm TGR inh 79µM
Cc1cccc(N2C(=O)CC(Sc3ccccc3C(=O)O)C2=O)c1 (configuration not stated)	RE007 growth inh 5.62µM, Sm TGR inh 14.1µM
Cc1nc(C(=O)NNC(=O)c2ccccc2Cl)c(C(F)(F)F)o1	FBPA Giardia inh inconclusive
O=C(CSc1nnc(-c2cccnc2)n1Cc1ccco1)c1ccccc1	none
CC(C)CCC(CC(C)O)c1n[nH]c(=S)n1-c1ccccc1 (configuration not stated)	Tb PYK inh 4.5µM, LmPK inhibitor 10µM
Cc1cc(Cl)ccc1NC(=S)N1CCOCC1	none
CCCc1ccc(C(=O)O/N=C(\N)c2ccccn2)cc1	Tb PYK inh inconclusive, RE007 growth inh inconclusive, LmPK inhibitor 16µM
C[C@@H]1NCCc2cc(O)c(O)cc21	Sm TGR inh 45µM (no result: LmPK inhibitor)
COc1ccc([N+](=O)[O-])c(S(=O)(=O)c2ccccc2)n1	RE007 growth inh inconclusive, Sm TGR inh 0.1µM
CCOC(=O)C1=CC(=O)CC(C)(C)O1	none (no result: FBPA Giardia inh, LmPK inhibitor, Sm TGR inh)
COC(=O)c1ccc(/C=N/NC(=O)C2CC(=O)N(c3ccc(F)cc3)C2)cc1 (configuration not stated)	none (no result: FBPA Giardia inh)
CC(C)CCNC(=O)c1cc(-c2cccnc2)nc2ccc(S(=O)(=O)N3CCC(C)CC3)cc12	none (no result: FBPA Giardia inh, RE007 growth inh, LmPK inhibitor)
CC(=O)Nc1cccc(-c2ccnc3c2CC(C(=O)NCc2ccco2)O3)c1 (configuration not stated)	none (no result: FBPA Giardia inh, LmPK inhibitor, Sm TGR inh)
CCOC(=O)c1c(N2C(=O)CC(Sc3ccccc3C(=O)O)C2=O)sc(C)c1C (configuration not stated)	Sm TGR inh 4.47µM
O=C(CN1CCC(NC(=O)c2ccccc2F)CC1)Nc1ccc2c(c1)OCO2	none
Cc1ccc(CNC(=O)Cn2c(=O)oc3ccccc32)o1	Sm TGR inh 28µM
NS(=O)(=O)c1ccc(N/N=C/c2ccc(O)c(O)c2O)c([N+](=O)[O-])c1	FBPA Giardia inh 7.9µM, Sm TGR inh inconclusive
Cc1ncccc1C(=O)N1CCCC(C(=O)c2ccc3c4c(cccc24)CC3)C1 (configuration not stated)	none
O=C(/C=C/c1ccco1)NC(=S)Nc1ccccn1	FBPA Giardia inh inconclusive, Sm TGR inh 8.9µM
O=C(O)CCc1ccc(-c2ccc(Cl)cc2)n1CC(=O)Nc1ccccc1	Sm TGR inh inconclusive
CCN(CC)C(=O)[C@H]1C[C@H](CC(=O)NCCC2=CCCCC2)C(=O)N2CCc3c([nH]c4cc(CCC(=O)N(C)C)ccc34)[C@]12C	none (no result: FBPA Giardia inh, LmPK inhibitor, Sm TGR inh)
CNCc1ccccc1Sc1cc(O)ccc1O	FBPA Giardia inh inconclusive, Tb PYK inh inconclusive, LmPK inhibitor inconclusive, Sm TGR inh 3.55µM
CCOc1ccccc1NC(=O)CSc1nnc(-c2ccccn2)n1Cc1ccco1	Sm TGR inh inconclusive
C=CCn1c(CCC(=O)O)ccc1-c1ccccc1	Sm TGR inh 45µM
COc1ccc(N(C(=O)CCl)C(C(=O)NCCc2ccccc2)c2cccs2)cc1 (configuration not stated)	Sm TGR inh 10µM
Clc1ccccc1-c1cncnc1NCCc1cnc[nH]1	none (no result: Tb PYK inh, RE007 growth inh, LmPK inhibitor, Sm TGR inh)
COc1ccc(CNC(=S)Nc2ccccc2)cc1	Sm TGR inh 35µM
CCC(CC)C1=NN2C(=N)/C(=C/c3ccc(OC(=O)c4ccco4)cc3)C(=O)N=C2S1	none
O=C1[C@@H]2CSCN2C(=O)CN1Cc1cccc(C(F)(F)F)c1	none
COCCC(=O)N(Cc1ccc2c(c1)OCO2)C(C(=O)NC1CCCCC1)c1ccncc1 (configuration not stated)	none
Cc1ccc(S(=O)(=O)CC(=O)c2cc(C)c(OC(=O)N(C)C)c(C)c2)cc1	none
O=C(CSc1nnc(-c2ccc(O)cc2)n1Cc1ccco1)c1ccccc1	Sm TGR inh 45µM
COc1ccccc1CNC(=O)COC(=O)CNS(=O)(=O)c1ccc(C)cc1	Sm TGR inh 35µM (no result: FBPA Giardia inh)
COc1ccc(NS(=O)(=O)c2ccc(NC(=S)NC(=O)c3ccc(F)cc3)cc2)nn1	Sm TGR inh 45µM
CCOC(=O)c1ccc(N2C(=O)CC(NC3CCN(C(=O)c4ccc(F)cc4)CC3)C2=O)cc1 (configuration not stated)	Sm TGR inh 50µM
S=c1[nH]nc(Cc2cccs2)n1-c1ccccc1Cl	Tb PYK inh inconclusive, LmPK inhibitor 10µM
Cc1ccc(S(=O)(=O)Cc2ccc(C(=O)O)o2)cc1	Sm TGR inh 22µM
Cc1cc2cc(CNC(=O)c3ccc(Br)o3)ccc2[nH]1	Sm TGR inh 40µM
Cc1cccc(CS(=O)(=O)Cc2ccc(C(=O)NC(C)c3ccccc3)o2)c1 (configuration not stated)	Sm TGR inh inconclusive
Nn1c(SC/C=C/c2ccccc2)nnc1-c1ccncc1	Sm TGR inh inconclusive
CCN(CC)c1ccc2c(Cl)c(Br)c(=O)oc2c1	Sm TGR inh inconclusive
COc1ccccc1C(C[N+](=O)[O-])c1c(N)n(C)c(=O)n(C)c1=O (configuration not stated)	RE007 growth inh 35µM
CN(C)CCN(C(=O)CCS(=O)(=O)c1ccccc1)c1nc2cc3c(cc2s1)OCO3	Sm TGR inh inconclusive (no result: FBPA Giardia inh)
COc1cc(NS(=O)(=O)c2ccc([N+](=O)[O-])cc2)c2ncccc2c1	FBPA Giardia inh 18µM (no result: Tb PYK inh, RE007 growth inh, LmPK inhibitor, Sm TGR inh)
COc1ccccc1N1CCN(C(=O)c2ccc(CS(=O)(=O)c3ccccc3OC)o2)CC1	Sm TGR inh 28µM
COc1ccc(NC(=O)c2nc(S(=O)(=O)Cc3ccc(C)cc3)ncc2Cl)cc1	Sm TGR inh inconclusive (no result: FBPA Giardia inh, RE007 growth inh, LmPK inhibitor)
COC(=O)c1sccc1NC(=O)CC1C(=O)NCCN1C(=O)c1ccc(N(C)C)cc1 (configuration not stated)	none
CCCn1c(SCc2nc(N)nc(N3CCCCC3)n2)nc2c1c(=O)n(C)c(=O)n2C	none
CCc1nnc(NS(=O)(=O)c2ccc(NC(=S)NC(=O)c3ccc(F)cc3)cc2)s1	Sm TGR inh 45µM
NS(=O)(=O)c1ccc(NC(=S)Nc2cc(Cl)c(Cl)cc2Cl)cc1	Sm TGR inh 32µM
O=C(Nc1ccc(CN2CCOCC2)cc1)c1ccco1	none
O=C(O)CCCCCNC(=O)/C=C/c1ccco1	none
Cc1ccc(S(=O)(=O)Nc2c(O)ccc3ccccc23)cc1	none (no result: FBPA Giardia inh, LmPK inhibitor, Sm TGR inh)
CN1C(=O)NC(NC(=O)c2cccs2)(C(F)(F)F)C1=O (configuration not stated)	none
Cc1ccc2nc(/C(C#N)=C\c3ccc(N4CCOCC4)o3)[nH]c2c1	Sm TGR inh inconclusive
C=CC#CC1(O)CC(C)[N+](C)(C)CC1C (configuration not stated)	Sm TGR inh 13µM
CCCc1nc2sc3ccccc3c(=O)c2c(=O)n1Cc1ccc(OC)cc1	none
COCCNC(=O)/C(C#N)=C/c1cccc(/C=C(\C#N)C(=O)NCCOC)c1	none
CCOC(=O)c1c(C)n(C)c2ccc(O)c(CN3CCN(C)CC3)c12	FBPA Giardia inh inconclusive, Sm TGR inh 35µM
CC(C)(C)c1ccc(C(=O)CC(Sc2ccc(Cl)cc2)C(=O)O)cc1 (configuration not stated)	Tb PYK inh inconclusive, Sm TGR inh 11µM

Screening data (PubChem)
